Pf Dd2 inh – Plasmodium falciparum Dd2 growth inhibition; P. falciparum Dd2 growth, SYBR Green, 72 h; Potency, µM (doses to about 28.9 µM), actives largely listed as inhibitors; 4.3% of 120,000 active; AID 1347417; active = well fitted inhibition curve with a large enough effect; note: nearly all actives have a fitted effect of over 65% in size
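Infected erythrocytes (Dd2, 0.3% parasitemia, 2.5% hematocrit final) are added to compound in RPMI-1640/Albumax II medium, grown 72 h at 37C in low oxygen, then lysed with saponin/Triton-X containing SYBR Green and read by fluorescence.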
Of the large screens only hits and unclear results are named; the others gave an inactive call. Shown is part of a subset that was picked to be rich in hits.

Cc1[nH]ncc1CNC(=O)CN1CCCc2nc(C3CC3)ncc2C1=O	none
COc1ccc(-c2noc(N3CCC(C(=O)N(C)c4cc(Cl)ccc4OC)CC3)n2)cc1	Pf Dd2 inh 10µM
CCOc1ccc2c(n1)CCN(C(=O)c1cccnc1)C2	none
O=C(CCc1nc2ccccc2s1)N1CCC(c2noc(-c3ccccc3)n2)C1 (configuration not stated)	none
O=C(Nc1cnc(-c2ccc(F)cc2)nc1)c1ccco1	none
CN(Cc1ccc(F)cc1)C1CCc2ccccc21 (configuration not stated)	none
COc1ccc(CN2CC3(CCN(C(=O)Nc4ccc(C)c(C)c4)CC3)C2=O)cc1	none
CCOC(=O)C1(Cc2cccc(Cl)c2)CCCN(Cc2cnn(C)c2)C1 (configuration not stated)	none
CCc1ccccc1NC(=O)c1sc(-n2nc(C)c(Cc3ccc4c(c3)OCO4)c2C)nc1C	Pf Dd2 inh 4µM
O=C(NC[C@H]1COCc2nc3ccccc3n21)c1cnccn1	none
COc1ccc(Nc2ccc3nnc(-c4ccc(C)cn4)n3n2)cc1	none
Cc1nn2c(c1-c1ccccc1Oc1ccccc1)N(C(=O)c1ccc(F)cc1)CCC2	none
Cc1nn(-c2ccccc2)c(C)c1[C@@H]1C=C[C@@H](NCc2cccc(C#N)c2)C1	none
CNC(=O)c1cnn2c1CN(C(C)=O)CC2	none
COc1ccc(Cl)cc1C(=O)N1CCC(Oc2nccnc2N(C)C)C1 (configuration not stated)	none
CNc1ccc(OC2CCN(C(=O)COC)CC2)nc1	none
COc1ccc2sc(N(Cc3cccnc3)C(=O)CCc3ccccc3)nc2c1	none
COc1cccc(CN2C[C@@H](CO)[C@H](c3nc(C)no3)C2)c1OC	none
COc1ccc(Br)cc1CNC(=O)c1ccc2c(c1)N(Cc1ccc(C)cc1)CCS2	none
CC1CCN(C(=O)CC(c2ccc(Cl)cc2)c2cn(C)c3ccccc23)CC1 (configuration not stated)	Pf Dd2 inh 7.9µM
COCCN(C)C[C@H]1C[C@@H](CO)CN(C(=O)c2ccc(F)cc2C)C1	none
COCCNC(=O)c1ccc(-n2c(-c3ccccc3)cc3c2CCC(C)C3)cc1 (configuration not stated)	none
Cc1cc(C(=O)N2CCC3(CC2)CC(N2CCN(CC(C)C)CC2)CCO3)nn1C (configuration not stated)	none
CCOC(=O)C1(Cc2ccccc2F)CCCN(C(=O)C(=O)c2ccco2)C1 (configuration not stated)	none
COc1cccc(C(=O)N2CCC(N3C[C@H](O)C[C@H]3C(=O)N3CCN(c4ncccn4)CC3)CC2)c1	none
COc1ccc2nc(C[C@@H]3C[C@@H](C(C)C)[C@H](CNC4CCCCC4)C=C3C)[nH]c2c1	Pf Dd2 inh 2.82µM
CNC(=O)C1CCC(Cn2c(=O)c3sccc3n(CC(=O)N3CCCCC3C)c2=O)CC1 (configuration not stated)	none
CCCNC(=O)[C@@H]1Cc2cn(Cc3nccn3C)c3cccc(c23)[C@H](CC(C)C)N1	Pf Dd2 inh 10µM
O=c1n(CC2CC2)nc2n1CCN(S(=O)(=O)c1cccnc1)CC2	none
COc1ccc(-n2nc(C(=O)NCCc3ccc(OC)c(OC)c3)c3c4ccccc4n(C)c3c2=O)cc1Cl	Pf Dd2 inh 2µM
O=C(NCc1ccccc1)N1CCC(Cc2nc(-c3ccccc3)n[nH]2)C1 (configuration not stated)	none
O=C1CN(Cc2cccc(-c3cccs3)c2)CCN1c1ccc(Cl)nn1	none
Clc1ccc(-c2noc3ncnc(NCCCN4CCN(c5ccccc5)CC4)c23)cc1	Pf Dd2 inh 11.2µM
O=C(c1ccc(Cl)cc1)N1CCC2(CC1)CC(Cc1ccccc1)=NO2	none
CCOc1ccc(NC(=O)C(CC)n2c(=O)c(-c3ccccc3NC(C)=O)nc3ccccc32)cc1 (configuration not stated)	none
O=C(NC1CC1)[C@@H]1C[C@H](Oc2ccccc2)CN1C(=O)c1ccco1	none
O=C(Nc1cccc(C(F)(F)F)c1)O[C@@H]1CO[C@H]2[C@@H]1OC[C@@H]2Nc1nccc(-c2ccccc2)n1	none
COc1ccc2c(c1)c(CN1C[C@@H](CO)[C@H](c3nc(C)no3)C1)cn2C	Pf Dd2 inh 10µM
COc1ccc(CN2CCN(Cc3cc(=O)oc4cc(C)ccc34)CC2)c(OC)c1OC	none
CCCc1nc(CC)n2cc[nH]c(=O)c12	none
CN(c1ccccc1)c1cc(=O)c2ccnc(NCc3cnccn3)c2o1	none
Cc1ccc(NC(=O)Cn2cc3c(n2)CCCC3)c(C)c1	none
COc1cccc(NC(=O)N[C@H]2CCN(C(=O)CC(C)(C)C)[C@@H]2C(=O)N[C@@H](CCCNC(=O)CC(C)(C)C)C(N)=O)c1	none
COCCN1C(=O)CCc2cc(NC(=O)c3ccc(Br)o3)ccc21	none
CCN(CC)C(=O)CCc1c(C)nn(-c2cccc(C)c2)c1Oc1ccccc1	none
CN(Cc1ccccc1)C(=O)C1(C)CCCc2cnc(N(C)C)nc21 (configuration not stated)	none
Cc1noc(-c2ccccc2OC2CCN(C(=O)c3cc(C)[nH]n3)C2)n1 (configuration not stated)	none
c1ccc(CC2=NOC3(CCN(Cc4ccccc4)C3)C2)cc1 (configuration not stated)	Pf Dd2 inh 4.47µM
C[S+](=O)([O-])c1ccc(-c2nc(C(=O)NCc3ccc(F)cc3)n3ccccc23)cc1	Pf Dd2 inh 11µM
O=C(Cn1c(=O)n(CC2CCC(C(=O)NCCc3ccccc3)CC2)c(=O)c2ccccc21)Nc1cccc(F)c1 (configuration not stated)	none
COc1ccc(C(=O)NCc2nnc3c(-c4nc(C(C)C)no4)cccn23)cc1	none
CS(=O)(=O)N1CCc2n[nH]c(=O)n2CC1	none
CN1CCCC(CN(CCc2ccccc2)C(=O)c2cc[n+]([O-])cc2)C1 (configuration not stated)	none
COc1cc(NC(=O)O[C@@H]2CC[C@]3(C)C(CC[C@@H](O)[C@H]3CC(=O)N3CCCC3)[C@]2(C)CO)cc(OC)c1 (some centres not stated)	none
CCn1cc(-c2ccc(C)cc2)cc1C(=O)N1CCN(c2ccccn2)CC1	none
Cc1nc2ccccc2n1CCc1nc2c3ccccc3nc(SCC(=O)Nc3cccc(C(F)(F)F)c3)n2n1	none
O=S(=O)(c1ccccc1)N1CCC(Cc2nncn2-c2ccccc2)C1 (configuration not stated)	none
CCCN(Cc1ccncc1)C(=O)CC1C(=O)NCCN1Cc1ccoc1 (configuration not stated)	none
C=CCC1(C(=O)O)CCCN(C(=O)CCCc2ccc(OC)cc2)C1 (configuration not stated)	none
FC(F)(F)CN1C2CCC1CN(c1nnc(Cl)c3ccccc13)C2	Pf Dd2 inh 0.71µM
Cn1ccc(C(=O)N2C[C@@H](COc3ccccc3)[C@H](C(N)=O)C2)n1	none
O=C(C1CCCC1)N1CCCN(c2nc3ncccc3o2)CC1	none
COc1ccc(C(C(=O)O)N2CCN(c3nc(C)cnc3C)CC2)cc1 (configuration not stated)	none
CCn1cc(-c2ccncc2)cc1C(=O)NCc1cccc(F)c1	none
CC(=O)Nc1cccc(-c2ccc(COc3ccc4c(cnn4CCC(=O)O)c3)cc2)c1	none
Cc1nc2ccccc2n1CCc1nc2c3ccccc3nc(SCC(=O)Nc3ccc(C(C)C)cc3)n2n1	Pf Dd2 inh 8.9µM

Screening results (PubChem BioAssay)
